From PubChem
Rows were chosen to be rich in hits. Some 6.3% of all compounds tested hit in one or more screens of this group.
TIM10 inh: inhibits growth of TIM10 yeast strain | S. cerevisiae TIM10 strain growth, BacTiter-Glo luminescence, 24 h | inhibition, % at 10 µM | 330,000 compounds, 1.4% hits | AID 463195;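 active = inhibition of 40% or more at the single tested concentration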;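 note: wild-type TIM10 isogenic control strain grown at permissive 25 °C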
tim23-1 inh: inhibits growth of tim23-1 mutant yeast; AID 463212; S. cerevisiae tim23-1 growth, BacTiter-Glo luminescence, 24 h; inhibition, % at 20 µM; 330,000 compounds, 1.3% hits;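 active = growth inhibition of the mutant yeast at or above 50%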;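 note: temperature-sensitive mutant grown at 25 °C; plate controls were DMSO-treated mutant yeast for no effect and medium wells lacking yeast for full effect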
MPTP block: permeability transition pore inhibition; 360,000 compounds, 1.4% hits; isolated mouse mitochondria, Ca2+ swelling absorbance, 30 min; inhibition, % at 10 µM; AID 602449;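 active = inhibition of 50% or more, scaled per plate between neutral and stimulator controls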;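 note: 0% = DMSO wells given calcium and 100% = 1 mM EGTA wells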
Mdm2-MdmX inh: human Mdm2/MdmX binding inhibition; O15151+Q00987; SaOS-2 split-luciferase Mdm2/MdmX complementation, luminescence; inhibition, % at 8 µM; 330,000 compounds, 3% hits; AID 485346;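 active = inhibition of at least 50% at 8 µM in the primary screen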
Target sequence (O15151 whole entry, looked up): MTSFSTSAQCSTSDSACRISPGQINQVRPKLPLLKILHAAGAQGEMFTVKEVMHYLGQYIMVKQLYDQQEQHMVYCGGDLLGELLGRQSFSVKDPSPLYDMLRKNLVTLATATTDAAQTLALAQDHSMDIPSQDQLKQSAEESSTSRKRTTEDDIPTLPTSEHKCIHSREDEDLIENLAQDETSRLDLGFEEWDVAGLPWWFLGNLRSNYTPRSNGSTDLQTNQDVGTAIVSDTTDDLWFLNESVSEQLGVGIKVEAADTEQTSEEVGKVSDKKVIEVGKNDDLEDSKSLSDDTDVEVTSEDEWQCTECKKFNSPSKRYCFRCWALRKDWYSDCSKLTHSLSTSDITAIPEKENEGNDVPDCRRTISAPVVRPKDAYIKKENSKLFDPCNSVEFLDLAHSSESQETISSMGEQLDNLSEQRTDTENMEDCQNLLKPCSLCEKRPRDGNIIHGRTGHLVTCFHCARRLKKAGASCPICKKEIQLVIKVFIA
Target sequence (Q00987 whole entry, looked up): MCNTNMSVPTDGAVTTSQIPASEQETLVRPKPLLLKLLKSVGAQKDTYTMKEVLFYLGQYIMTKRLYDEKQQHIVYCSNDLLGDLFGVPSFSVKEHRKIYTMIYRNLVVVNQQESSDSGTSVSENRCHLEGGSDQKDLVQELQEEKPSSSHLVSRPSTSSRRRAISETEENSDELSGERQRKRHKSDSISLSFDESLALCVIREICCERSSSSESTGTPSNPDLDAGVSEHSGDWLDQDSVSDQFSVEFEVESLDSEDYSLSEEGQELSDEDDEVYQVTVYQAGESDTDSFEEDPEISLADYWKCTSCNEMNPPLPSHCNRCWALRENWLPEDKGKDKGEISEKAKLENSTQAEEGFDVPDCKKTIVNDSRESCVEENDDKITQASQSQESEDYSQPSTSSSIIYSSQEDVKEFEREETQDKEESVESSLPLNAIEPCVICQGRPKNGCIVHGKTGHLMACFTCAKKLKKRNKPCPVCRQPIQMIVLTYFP
tim10-1 inh: growth inhibitors of tim10-1 mutant yeast; inhibition, % at 20 µM; 330,000 compounds, 2.2% hits; AID 463190; S. cerevisiae tim10-1 ts strain growth, BacTiter-Glo, 24 h;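 active = inhibition of at least 40%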;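 note: mutant grown at 25 °C; 0% = DMSO wells with yeast and 100% = wells holding no yeast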
tim10-1 confirm: tim10-1 yeast growth inhibition, confirmed | S. cerevisiae tim10-1 ts strain growth, BacTiter-Glo, 24 h | 7,400 compounds, 56% hits | AID 463213 | inhibition, % at 20 µM | shares compounds with tim10-1 inh;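 active = inhibition of yeast growth at or above a set limit in either of two repeat tests at 20 µM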;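 note: tim10-1 mutant grown at permissive 25 °C to find synthetic lethal compounds; 0% = DMSO yeast wells and 100% = medium wells without yeast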
TIM10 conf: confirmation of TIM10 yeast growth inhibitors | shares compounds with TIM10 inh | S. cerevisiae tim10 strain growth, BacTiter-Glo luminescence, 24 h | inhibition, % at 10 µM | 4,600 compounds, 63% hits | AID 463215;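 active = inhibition of yeast growth at or above a set limit in either of two replicates at 10 µM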;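 note: this counterscreen used the strain with wild-type TIM10; 0% = yeast with DMSO and 100% = medium wells lacking yeast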
tim23-1 conf: confirmation of tim23-1 mutant yeast growth inhibitors; shares compounds with tim23-1 inh; S. cerevisiae tim23-1 growth, BacTiter-Glo luminescence, 24 h; inhibition, % at 20 µM; 4,400 compounds, 83% hits;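 active = inhibition above about 39% in either of two replicate wells at 20 µM, limit read from the data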;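 note: temperature-sensitive tim23-1 mutant grown at 25 °C; 0% = DMSO wells with yeast and 100% = medium wells without yeast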
Mdm2 MdmX conf: human Mdm2/MdmX binding inhibition, confirmed. 10,000 compounds, 55% hits. AID 489028. luminescent assay. shares compounds with Mdm2-MdmX inh. inhibition, % at 8 µM; in the data active = inhibition above about 40%
Full FLuc ctr: counter-screen for Mdm2/MdmX inhibitors: full-length luciferase. SaOS-2 full-length luciferase counterscreen, luminescence. AID 504607. inhibition, % at 8 µM. 6,200 compounds, 77% hits. shares compounds with Mdm2-MdmX inh;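 active = mean inhibition at 8 µM reaching about 37%, which flags the compound as non-specific, limit read from the data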;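 note: p53-null SaOS-2 cells with luciferase driven by a doxycycline-inducible promoter; compound on cells about two nights before reading with doxycycline added after day one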
* hit, by the source's call; nt = no result shown.

SMILES	TIM10 inh	tim23-1 inh	MPTP block	Mdm2-MdmX inh	tim10-1 inh	tim10-1 confirm	Mdm2 MdmX conf	Full FLuc ctr	others
CC[C@@H](C)[C@H](NC(=O)OC(C)(C)C)c1nnc(S(=O)(=O)Cc2cc(C)ccc2C)o1	34.9	42.8	26.7	81.6*	52.1*	57.0*	66.3*	3.3
CCCNC(=O)c1nnsc1S(=O)(=O)c1ccc(Cl)cc1	75.8*	63.8*	-1.1	96.4*	75.0*	66.2*	100.2*	50.8*	TIM10 conf=70.0*;tim23-1 conf=63.0*
O=C(NCCOc1ccc(F)cc1)C1CCC(=O)N(Cc2ccc(Cl)cc2)C1 (stereo unspecified)	nt	nt	0.3	nt	nt	nt	nt	nt
CC(C)c1ccc(/C=C(\c2nc3ccccc3[nH]2)S(=O)(=O)c2ccccc2)cc1	45.5*	45.0	5.4	100.3*	53.5*	47.3*	100.2*	52.7*	TIM10 conf=37.4*
C[C@H](CO)N1C[C@H](C)[C@@H](CN(C)S(=O)(=O)c2cn(C)cn2)OCc2cn(nn2)CCCC1=O	nt	nt	0.0	nt	nt	nt	nt	nt
COc1cc(C=CC(=O)c2cc(OC)c(OC)c(OC)c2)cc(OC)c1OC	nt	nt	1.8	nt	nt	nt	nt	nt
Cc1nnc(-c2ccccc2)c(=O)n1/N=C/c1c(O)ccc2ccccc12	37.3	31.9	-0.1	53.6*	49.4*	18.6	57.1*	30.7
CCOc1ccc(N2C(=O)CC(Sc3nc(C)cc(C)n3)C2=O)cc1 (stereo unspecified)	18.8	24.4	0.5	17.5	19.8	nt	nt	nt
COc1ccc2cc3cc(C(=O)Nc4ccccc4N4CCN(C)CC4)oc3nc2c1	44.1*	22.2	26.4	100.6*	55.3*	44.0*	3.8	nt	TIM10 conf=-15.6
Cc1ccccc1C(=O)O/N=C(\N)c1ccccc1	52.5*	56.6*	0.1	85.7*	54.6*	58.1*	41.4*	114.2*	TIM10 conf=49.5*;tim23-1 conf=68.2*
O=C(CSc1cccc2cccnc12)N1CCCC1	-2.7	45.5	1.5	66.3*	42.0*	34.5*	3.5	nt
CC(C)(C)C(=O)Nc1ccccc1C(=O)Nc1cccnc1	-15.6	2.3	-0.6	12.2	10.2	nt	nt	nt
Cc1nc(Nc2ccc(S(N)(=O)=O)cc2)sc1C(=O)Nc1ccccc1	-6.0	10.2	-1.3	26.1	6.0	nt	nt	nt
CC(=O)Nc1cc2c(cc1C(C)=O)OCCO2	-2.5	12.4	-1.3	-10.2	-1.4	nt	nt	nt
CCN1/C(=C/C=C/c2oc3ccc4ccccc4c3[n+]2CC)Oc2ccc3ccccc3c21	61.7*	68.9*	nt	96.8*	54.4*	56.2*	98.7*	28.6	TIM10 conf=68.3*;tim23-1 conf=64.2*
CCCCN1CC(COCc2ccccc2)Oc2cccc(Oc3cc(C)c(C)c(C)c3)c2S1(=O)=O (stereo unspecified)	nt	nt	-2.6	nt	nt	nt	nt	nt
Cc1ccccc1/C(N)=N/OC(=O)c1ccc(F)cc1	72.6*	73.7*	1.2	65.1*	43.6*	42.8*	-2.8	nt	TIM10 conf=55.8*;tim23-1 conf=66.6*
COc1ccc(-c2cn[nH]c2-c2ccc(OCc3ccc([N+](=O)[O-])cc3)cc2O)cc1	41.7*	27.7	11.0	86.0*	46.9*	12.3	77.2*	22.4	TIM10 conf=-5.6
Cc1ccc(CSc2nc3ccccc3cc2C=O)cc1	25.1	69.2*	1.8	64.0*	47.6*	47.1*	64.8*	80.0*	tim23-1 conf=56.8*
CC1(C)Cc2c(sc(NC(=O)Cc3ccccc3)c2C#N)C(C)(C)N1	nt	nt	-0.4	nt	nt	nt	nt	nt
O=[N+]([O-])c1cc([N+](=O)[O-])c2cc3ccccc3nc2c1	86.2*	69.2*	3.6	82.0*	75.3*	41.5*	28.9	nt	TIM10 conf=96.8*;tim23-1 conf=44.4*
CNC(=O)c1nnsc1S(=O)c1ccc(Cl)cc1 (stereo unspecified)	76.5*	51.6*	-2.4	97.9*	70.1*	67.8*	94.3*	2.9	TIM10 conf=73.3*;tim23-1 conf=50.8*
COc1ccc(Nc2nnc(SCc3cn4c(C)cccc4n3)s2)cc1	-4.9	18.2	2.6	31.0	16.8	nt	nt	nt
Cc1ccc(-c2cc([C@H]3[C@@H]4C=CCC[C@@]4(C)C(=O)N3Cc3ccccc3)ccc2F)cc1	12.8	13.1	0.5	17.0	23.7	nt	nt	nt
O=[N+]([O-])c1cc(-c2ncccn2)c([N+](=O)[O-])s1	91.0*	51.1*	3.9	93.2*	88.2*	83.7*	42.2*	11.8	TIM10 conf=98.7*;tim23-1 conf=91.5*
SMILES	TIM10 inh	tim23-1 inh	MPTP block	Mdm2-MdmX inh	tim10-1 inh	tim10-1 confirm	Mdm2 MdmX conf	Full FLuc ctr	others
COc1cc(NC(=O)c2sc3ncn(CC(=O)N4CCCCC4C)c(=O)c3c2C)cc(OC)c1OC (stereo unspecified)	nt	nt	0.6	nt	nt	nt	nt	nt
O=C(Nc1ccc(F)cc1)c1cccnc1NCCc1ccccc1	12.2	38.5	-15.9	19.0	27.4	nt	nt	nt
COc1ccc(C)cc1NC(=O)CNc1ccccc1CN(C)C1CCCCC1	-6.7	13.7	0.8	-14.5	15.7	nt	nt	nt
Cc1ccc(F)cc1C(=O)N1CCCCC1c1cc(C(=O)Nc2ccc(F)c(Cl)c2)no1 (stereo unspecified)	nt	nt	0.1	nt	nt	nt	nt	nt
CCc1nc2c(OCc3c(C)noc3C)cccn2c1N(C)C(=O)c1ccccc1F	nt	nt	-0.5	nt	nt	nt	nt	nt
CC[C@@H]1CC=C[C@H]2[C@H]1C(=O)N(Cc1ccccc1)[C@H]2c1cc(C)ccc1F	50.1*	50.5*	nt	54.2*	54.8*	35.4*	42.0*	48.9*	TIM10 conf=38.5*;tim23-1 conf=54.5*
COc1ccc(C(CCNC(C)c2ccccc2)c2ccc(F)cc2)cc1 (stereo unspecified)	18.7	44.6	7.4	72.6*	51.2*	36.2*	31.8	nt
CCOC(=O)COc1nc2c(c(-c3ccco3)c1C#N)CCc1ccccc1-2	20.0	17.8	1.1	-6.1	18.7	nt	nt	nt
CC1CN(C(=O)c2cccc(S(=O)(=O)N3CCN(c4ccc(F)cc4)CC3)c2)CC(C)O1 (stereo unspecified)	-15.4	15.9	-0.5	29.5	13.9	nt	nt	nt
O=C1C(=O)c2c(C(=O)c3ccccc3)coc2-c2ccccc21	73.7*	70.8*	6.9	100.3*	93.0*	91.2*	4.8	nt	TIM10 conf=81.0*;tim23-1 conf=64.6*
CC(C)N1C(=O)C(=O)N(CC(=O)N2c3ccccc3CC2C)C1=O (stereo unspecified)	nt	nt	-1.0	nt	nt	nt	nt	nt
